Results published in PubChem BioAssay.
Activity calls are given as the source filed them.

What was measured:
Albumin (Bos taurus) = Albumin (Bos taurus) (UniProt P02769); assay: compounds binding labelled BSA control protein – biochemical, small-molecule microarray, Alexa647 label, 635/667 nm fluorescence, artefact control for SMM control protein annotation, profiling panel (AID 1118); conditions: BSA-A647 binding, fluorescence 635 nm, higher = more signal;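 also: score merges 667 nm emission intensity and signal-to-noise per printed compound spot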
Sequence of Albumin (Bos taurus) (P02769 whole entry, looked up): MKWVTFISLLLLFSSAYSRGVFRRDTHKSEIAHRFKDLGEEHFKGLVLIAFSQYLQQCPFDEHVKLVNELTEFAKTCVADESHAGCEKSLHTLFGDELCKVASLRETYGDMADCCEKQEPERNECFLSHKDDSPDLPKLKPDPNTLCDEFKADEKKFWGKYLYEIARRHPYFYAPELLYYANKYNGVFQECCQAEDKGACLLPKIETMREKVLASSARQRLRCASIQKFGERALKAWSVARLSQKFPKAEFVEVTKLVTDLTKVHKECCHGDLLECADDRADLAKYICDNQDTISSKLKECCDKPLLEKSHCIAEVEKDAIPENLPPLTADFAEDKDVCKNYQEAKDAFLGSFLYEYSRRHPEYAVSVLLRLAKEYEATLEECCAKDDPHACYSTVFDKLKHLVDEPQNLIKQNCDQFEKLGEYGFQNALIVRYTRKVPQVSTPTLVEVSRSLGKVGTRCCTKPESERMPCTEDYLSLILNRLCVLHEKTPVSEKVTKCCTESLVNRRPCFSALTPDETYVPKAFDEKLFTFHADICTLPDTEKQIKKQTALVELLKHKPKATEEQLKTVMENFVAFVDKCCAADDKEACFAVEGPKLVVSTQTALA

[1] = probe aXIP binding to arrayed compounds – biochemical, NeuroSMM set, 635/667 nm fluorescence, primary screen (AID 1119); conditions: small-molecule microarray, higher = more signal, called active from +8 up or from −8 down;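 also: probe is the protein aXip251-270 applied at 1 µg/mL to compound-printed slides; binding of probe to printed compounds measured as 667 nm fluorescence plus signal to noise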
[2] = probe aNOTCH3 binding on compound microarray – biochemical, small-molecule microarray, 635/667 nm fluorescence, primary screen (AID 1120); conditions: higher = more signal;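 also: probe is a biotin-tagged antibody raised against NOTCH3 rather than NOTCH3 protein; score merges spot fluorescence near 667 nm with spot signal to noise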
[3] = probe aNOTCH2 binding on compound microarray – biochemical, small-molecule microarray, 635/667 nm fluorescence, primary screen (AID 1121); conditions: higher = more signal;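 also: score merges feature fluorescence read at 667 nm with its signal to noise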
[4] = molecular target: Carbonic anhydrase 2 (Homo sapiens) (UniProt P00918); assay: compounds binding carbonic anhydrase 2 – biochemical, small-molecule microarray, Alexa647-labelled CAII, profiling panel (AID 1122); conditions: CAII-A647 binding fluorescence, higher = more signal
[5] = COS7 lysate on small-molecule microarray, probe aHis, 635 nm (AID 1123); conditions: COS7 cell lysate, fluorescence, higher = more signal;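 also: z-score combines 667nm fluorescence intensity with signal-to-noise per printed compound spot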
[6] = probe aLAP1 signal on lysate-treated microarray – cell lysate, small-molecule microarray, COS7 lysate, primary screen (AID 1124); conditions: probe aLAP1, fluorescence, higher = more signal;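 also: lysate comes from COS7 cells expressing LAP1 and is applied at 0.3 µg/mL; score merges spot fluorescence near 667 nm with signal-to-noise over triplicate slides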
Sam68 (KHDRBS1) = assay: compounds binding KHDRBS1 protein – biochemical, small-molecule microarray, 635 nm fluorescence, primary screen (AID 1125); conditions: higher = more signal;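 also: score merges 667 nm channel intensity with signal to noise over triplicate slides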
[7] = system: Chordin-like protein 2 (CHRDL2); assay: compounds binding chordin-like 2 – biochemical, small-molecule microarray, 635 nm fluorescence, primary screen (AID 1126); conditions: fluorescence 635 nm, higher = more signal;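 also: printed compound slides probed with Chrdl2 protein at 4 µg/mL for 1 h at 4 C; score merges 667 nm emission intensity with signal to noise over three replicate slides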
[8] = molecular target: Concanavalin-A (Canavalia ensiformis) (UniProt P02866); assay: compounds binding concanavalin A lectin – biochemical, small-molecule microarray, Alexa647 label, 635 nm, artefact control for SMM control protein annotation, primary screen (AID 1127); conditions: ConA-A647 binding fluorescence, higher = more signal;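 also: z combines 667 nm emission intensity with signal-to-noise across three replicate slides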
Sequence of Concanavalin-A (Canavalia ensiformis) (P02866 whole entry, looked up): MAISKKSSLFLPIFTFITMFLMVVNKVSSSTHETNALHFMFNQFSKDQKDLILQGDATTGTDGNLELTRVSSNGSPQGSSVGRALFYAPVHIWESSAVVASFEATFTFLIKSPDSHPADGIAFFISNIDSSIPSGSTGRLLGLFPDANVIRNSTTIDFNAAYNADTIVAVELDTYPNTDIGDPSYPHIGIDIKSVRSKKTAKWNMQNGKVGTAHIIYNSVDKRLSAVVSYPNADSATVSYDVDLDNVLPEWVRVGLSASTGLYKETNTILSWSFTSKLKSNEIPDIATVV

[9] = compounds binding Alexa647 anti-His antibody – biochemical, small-molecule microarray, 635 nm fluorescence, artefact control for SMM control protein annotation, primary screen (AID 1128); conditions: higher = more signal;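 also: score merges feature fluorescence with signal-to-noise for each printed compound spot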
[10] = system: Human papillomavirus type 1a E7 protein (residues 1-88); assay: HPV1a E7 small-molecule binders, primary screen, biochemical, small-molecule microarray, residues 1-88, 635 nm (AID 1129); conditions: small-molecule microarray binding, fluorescence 635 nm; higher = more signal
[11] = molecular target: Focal adhesion kinase 1 (Homo sapiens) (UniProt Q05397); assay: PTK2 protein binding on printed compound slides – biochemical, small-molecule microarray, 635/667 nm fluorescence, BSA, DTT, primary screen (AID 1130); conditions: 635 nm fluorescence, higher = more signal;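 also: composite of spot emission at 667 nm and signal to noise over triplicate slides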
Sequence of Focal adhesion kinase 1 (Homo sapiens) (Q05397 whole entry, looked up): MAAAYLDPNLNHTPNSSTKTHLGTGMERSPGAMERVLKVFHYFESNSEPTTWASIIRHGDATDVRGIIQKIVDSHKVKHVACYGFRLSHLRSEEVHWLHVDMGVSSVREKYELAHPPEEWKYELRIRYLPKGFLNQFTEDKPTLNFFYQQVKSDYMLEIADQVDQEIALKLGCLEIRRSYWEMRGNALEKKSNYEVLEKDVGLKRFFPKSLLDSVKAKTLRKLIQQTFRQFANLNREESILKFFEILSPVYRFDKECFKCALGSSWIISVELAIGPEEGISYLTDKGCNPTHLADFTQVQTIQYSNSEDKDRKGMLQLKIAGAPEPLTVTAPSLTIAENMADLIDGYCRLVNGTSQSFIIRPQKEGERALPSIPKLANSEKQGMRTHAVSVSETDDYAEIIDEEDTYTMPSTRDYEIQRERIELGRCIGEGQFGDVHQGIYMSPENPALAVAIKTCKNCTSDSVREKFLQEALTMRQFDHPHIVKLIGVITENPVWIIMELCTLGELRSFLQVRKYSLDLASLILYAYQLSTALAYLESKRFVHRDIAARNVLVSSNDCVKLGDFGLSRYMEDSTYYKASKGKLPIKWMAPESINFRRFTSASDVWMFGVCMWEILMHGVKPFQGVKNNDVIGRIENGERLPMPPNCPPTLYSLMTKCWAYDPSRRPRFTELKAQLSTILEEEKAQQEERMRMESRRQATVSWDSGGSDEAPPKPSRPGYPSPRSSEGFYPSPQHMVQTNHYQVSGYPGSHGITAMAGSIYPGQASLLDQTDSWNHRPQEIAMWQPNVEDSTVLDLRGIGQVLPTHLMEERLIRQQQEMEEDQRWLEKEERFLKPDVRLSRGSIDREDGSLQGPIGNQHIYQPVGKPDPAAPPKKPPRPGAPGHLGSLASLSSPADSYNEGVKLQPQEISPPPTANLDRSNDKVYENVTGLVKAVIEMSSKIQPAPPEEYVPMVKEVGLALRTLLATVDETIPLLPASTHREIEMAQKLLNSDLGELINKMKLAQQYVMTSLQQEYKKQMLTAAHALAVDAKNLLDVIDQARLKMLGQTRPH

[12] = system: Fibrinogen (Alexa647-labelled); assay: Alexa647-fibrinogen binding to printed small molecules – biochemical, small-molecule microarray, 635/667 nm fluorescence, artefact control for SMM control-protein annotation, profiling panel (AID 1131); conditions: fibrinogen-A647 binding fluorescence, higher = more signal;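 also: z-score merges 667 nm fluorescence with per-spot signal-to-noise over triplicate slides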
[13] = molecular target: Follistatin (Homo sapiens) (UniProt P19883); assay: FST protein binding to printed compounds – biochemical, small-molecule microarray, 635/667 nm fluorescence, primary screen (AID 1132); conditions: 635 nm fluorescence, higher = more signal
Sequence of Follistatin (Homo sapiens) (P19883 whole entry, looked up): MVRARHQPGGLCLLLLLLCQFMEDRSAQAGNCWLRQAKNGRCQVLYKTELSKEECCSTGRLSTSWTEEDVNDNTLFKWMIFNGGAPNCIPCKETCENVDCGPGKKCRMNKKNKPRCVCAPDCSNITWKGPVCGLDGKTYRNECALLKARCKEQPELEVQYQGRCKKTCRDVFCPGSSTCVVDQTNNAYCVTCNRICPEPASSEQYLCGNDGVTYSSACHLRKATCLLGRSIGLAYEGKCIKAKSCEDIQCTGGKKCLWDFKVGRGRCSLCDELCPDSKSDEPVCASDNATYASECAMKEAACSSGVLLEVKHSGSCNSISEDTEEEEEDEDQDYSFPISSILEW

[14] = molecular target: Fibroblast growth factor 2 (Homo sapiens) (UniProt P09038); assay: basic fibroblast growth factor binding to printed compounds – biochemical, small-molecule microarray, 635/667 nm fluorescence, primary screen (AID 1133); conditions: FGF2, fluorescence 635/667, higher = more signal
Sequence of Fibroblast growth factor 2 (Homo sapiens) (P09038 whole entry, looked up): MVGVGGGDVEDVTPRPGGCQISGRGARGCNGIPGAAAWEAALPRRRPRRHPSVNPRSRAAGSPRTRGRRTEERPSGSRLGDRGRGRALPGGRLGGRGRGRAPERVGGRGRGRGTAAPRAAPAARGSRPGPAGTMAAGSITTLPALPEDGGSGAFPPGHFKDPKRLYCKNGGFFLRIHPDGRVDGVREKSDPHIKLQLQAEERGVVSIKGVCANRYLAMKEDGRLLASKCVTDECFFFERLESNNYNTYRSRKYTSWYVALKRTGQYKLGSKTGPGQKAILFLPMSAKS

[15] = JC-1 mitochondrial potential readout, lung cancer cells – cell-based, A549, JC-1 fluorescence, basal, 24 h, 100 nL, profiling panel (AID 1138); conditions: higher = more signal;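 also: A549 lung adenocarcinoma cells under basal conditions with no added stimulus; test concentration not given here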
Lefty1 = Lefty1 protein binding to printed compounds – biochemical, small-molecule microarray, 635/667 nm fluorescence, primary screen (AID 1139); conditions: fluorescence 635/667, higher = more signal
[16] = system: wheat germ agglutinin (Triticum aestivum), Alexa647-labelled; assay: Alexa647-WGA lectin binding to printed small molecules – biochemical, small-molecule microarray, 635/667 nm fluorescence, artefact control for SMM control-protein annotation, profiling panel (AID 1140); conditions: WGA-A647 binding, 635 nm fluorescence, higher = more signal;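 also: score merges 667 nm feature emission with signal to noise over triplicate slides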
[17] = molecular target: Luciferin 4-monooxygenase (Photinus pyralis) (UniProt P08659); assay: inhibition of purified Photinus pyralis luciferase – biochemical, luminescence, purified enzyme, 2006 set, primary screen (AID 1141); conditions: purified firefly luciferase, SteadyGlo luminescence, 30 min; higher = more signal, called active from +8 up or from −8 down;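 also: cell-free assay with purified firefly luciferase at 100 ng per well in PBS; test concentration not given here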
Sequence of Luciferin 4-monooxygenase (Photinus pyralis) (P08659 whole entry, looked up): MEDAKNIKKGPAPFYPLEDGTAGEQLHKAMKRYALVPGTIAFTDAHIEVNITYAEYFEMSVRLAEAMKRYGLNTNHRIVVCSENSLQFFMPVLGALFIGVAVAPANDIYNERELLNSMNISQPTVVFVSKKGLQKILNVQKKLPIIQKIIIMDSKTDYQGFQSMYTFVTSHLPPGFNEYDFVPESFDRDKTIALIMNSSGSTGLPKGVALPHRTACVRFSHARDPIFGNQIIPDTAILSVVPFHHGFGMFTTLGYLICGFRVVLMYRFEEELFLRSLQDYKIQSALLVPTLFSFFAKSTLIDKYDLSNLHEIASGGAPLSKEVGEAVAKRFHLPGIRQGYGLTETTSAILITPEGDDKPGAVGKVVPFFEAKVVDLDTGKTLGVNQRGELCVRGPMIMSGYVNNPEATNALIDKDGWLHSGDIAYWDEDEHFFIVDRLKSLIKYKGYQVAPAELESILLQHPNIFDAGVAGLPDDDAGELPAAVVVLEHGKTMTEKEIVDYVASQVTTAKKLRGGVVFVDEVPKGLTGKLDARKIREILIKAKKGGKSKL

Row | Structure (SMILES) | composite z-score (Albumin (Bos taurus)) | composite Z-score [1] | composite z-score [2] | composite z-score [3] | composite z-score [4] | composite z-score [5] | composite z-score [6] | composite z-score (Sam68 (KHDRBS1)) | composite z-score [7] | composite z-score [8] | composite z-score [9] | composite z-score [10] | composite z-score [11] | composite z-score [12] | composite z-score [13] | composite z-score [14] | z-score [15] | composite z-score (Lefty1) | composite z-score [16] | z-score [17]
1 | COC(=O)[C@@H]1CC[C@H](C)[C@@H](c2ccc(Br)cc2)N1C[C@@H](O)CN=[N+]=[N-] | -0.236 | -0.509 (inactive) | 0.0016 | -0.18 | -0.0121 | 0.23 | 0.546 | 0.56 | 0.401 | -0.0032 | 0.215 | -0.0633 | -0.0902 | 0.128 | 0.4 | 0.4 | -0.822 | 0.45 | -0.0107 | 0.0386 (inactive)
2 | C#CCCCON=C1[C@H]2CCn3c(=O)n(Cc4cc5c(cc4Cl)OCO5)c(=O)n3[C@H]2[C@H](O)[C@@H]2O[C@H]12 | -0.252 | -0.141 (inactive) | -0.0178 | -0.106 | -0.0303 | -0.138 | -0.122 | 0.431 | 0.424 | 0.656 | 0.229 | 0.522 | -0.383 | 0.0676 | 0.751 | 0.486 | 0.146 | 0.748 | -0.232 | 0.303 (inactive)
3 | CCOC(=O)CCN1C(=O)[C@H]2[C@H]3[C@H](O)[C@H](O)CC(=NNC(=O)OCC)[C@H]3CC[C@H]2C1=O | -0.898 | -0.17 (inactive) | 0.0927 | -0.145 | 0.505 | 0.294 | -0.0069 | 0.398 | 1.27 | -2.61 | 0.307 | -0.113 | 0.276 | -1.05 | 0.799 | 0.406 | -0.918 | 1.01 | -0.656 | 0.303 (inactive)
4 | CCN1C(=O)[C@H]2[C@H]3[C@H](O)[C@H](O)CC(=NO[C@@H]4O[C@H](COC(C)=O)[C@@H](OC(C)=O)[C@H](OC(C)=O)[C@H]4OC(C)=O)[C@@H]3CC[C@H]2C1=O | 0.646 | 0.581 (inactive) | 0.0479 | -0.044 | -0.0179 | 0.415 | 0.781 | 1.22 | 0.58 | -0.441 | -0.36 | 0.839 | 0.211 | 0.744 | 0.898 | 0.747 | -0.282 | 1.6 | 0.696 | 1.15 (inactive)
5 | CC(C)=NOC[C@@H](O)[C@H]1O[C@@H]2OC(C)(C)O[C@@H]2[C@H]1O | 0.255 | 0.559 (inactive) | -0.349 | -0.273 | -0.0402 | 1.85 | 0.116 | 0.968 | 0.537 | 0.929 | -0.0333 | 0.491 | 0.17 | 0.0104 | 0.464 | 0.57 | 0.225 | 0.507 | 0.0212 | -0.394 (inactive)
